± gives the standard deviation of the averaged measurements.

Experimental findings from the supplement of paper PMC11628255, “Interference of metal ions on the bioluminescent signal of firefly, Renilla, and NanoLuc luciferases in high-throughput screening assays” (Frontiers in Chemistry, 2024) are described below.

This experiment concerns NanoLuc luciferase (NLuc). The experiment in a line: residual bioluminescent signal relative to negative control without GSH; higher = less interference (more residual luciferase signal). As to conditions: screening conditions buffer. Here is the method: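 Selected metal salts at 3-4 concentrations tested on purified FLuc, NLuc or RLuc in screening buffer with 0, 0.2 or 2 mM glutathione added; 10 min enzyme pre-incubation at RT, luminescence 10 min after substrate. Signal normalised to negative control without GSH (% N_VALUE); triplicate wells.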

[1] abbreviates: metal salt concentration 1 mM, glutathione 0 mM.
Where [2] appears, read: metal salt concentration 1 mM, glutathione 0.2 mM.
The mark [3] stands for this setting: metal salt concentration 1 mM, glutathione 2 mM.
[4] abbreviates: metal salt concentration 0.001 mM, glutathione 0 mM.
Setting [5] is: metal salt concentration 0.001 mM, glutathione 0.2 mM.
[6] abbreviates: metal salt concentration 0.001 mM, glutathione 2 mM.

Regarding `O=[N+]([O-])[O-].O=[N+]([O-])[O-].[Cu+2]` [copper(II) nitrate], the residual bioluminescent signal (metal salt concentration 0.0005 mM, glutathione 0 mM) was determined as 104 ± 4.1%; the residual bioluminescent signal (metal salt concentration 0.0005 mM, glutathione 0.2 mM) turned out to be 106 ± 5.4%; the residual bioluminescent signal (metal salt concentration 0.0005 mM, glutathione 2 mM) worked out at 89.3 ± 3.6%; the residual bioluminescent signal (metal salt concentration 0.017 mM, glutathione 0 mM) was found to be 101 ± 7.7%; the residual bioluminescent signal (metal salt concentration 0.017 mM, glutathione 0.2 mM) is 104 ± 6.7%; the residual bioluminescent signal (metal salt concentration 0.017 mM, glutathione 2 mM) was 92.9 ± 4.8%. Besides, the residual bioluminescent signal was 86.4 ± 3.7% (metal salt concentration 0.02 mM, glutathione 0 mM); 98 ± 2.7% (metal salt concentration 0.02 mM, glutathione 0.2 mM); 84.1 ± 2.6% (metal salt concentration 0.02 mM, glutathione 2 mM); 0.661 ± 0.17% under setting [1]; 1.03 ± 0.57% under setting [2]; 68.9 ± 7.9% under setting [3].
`O=[N+]([O-])[O-].[Ag+]` [silver nitrate]: the residual bioluminescent signal was 98.9 ± 6.8% under setting [4]; 102 ± 1.4% under setting [5]; 90.9 ± 4.7% under setting [6]; 15.6 ± 8% (metal salt concentration 0.0114 mM, glutathione 0 mM); 106 ± 1.6% (metal salt concentration 0.0114 mM, glutathione 0.2 mM); 85.33 ± 0.82% (metal salt concentration 0.0114 mM, glutathione 2 mM). Also, the residual bioluminescent signal runs as follows: (metal salt concentration 0.05 mM, glutathione 0 mM) 2.78 ± 0.95%; (metal salt concentration 0.05 mM, glutathione 0.2 mM) 107 ± 4.8%; (metal salt concentration 0.05 mM, glutathione 2 mM) 85.7 ± 1%; under setting [1], 3.17 ± 0.68%; under setting [2], 15.2 ± 5.5%; under setting [3], 82.48 ± 0.71%.
On to `O=[N+]([O-])[O-].O=[N+]([O-])[O-].[Zn+2]` [zinc nitrate], for which the residual bioluminescent signal under setting [4] came to 98.9 ± 6.3%; the residual bioluminescent signal under setting [5] was determined as 103 ± 6.2%; the residual bioluminescent signal under setting [6] came out at 89.6 ± 2.3%; the residual bioluminescent signal (metal salt concentration 0.174 mM, glutathione 0 mM) worked out at 50.9 ± 6%; the residual bioluminescent signal (metal salt concentration 0.174 mM, glutathione 0.2 mM) was 72.7 ± 2.8%; the residual bioluminescent signal (metal salt concentration 0.174 mM, glutathione 2 mM) came out at 77.5 ± 7.3%. Moreover, the residual bioluminescent signal is, setting by setting: under setting [1], 34.2 ± 8.5%; under setting [2], 42.1 ± 1.7%; under setting [3], 63.9 ± 1.7%; (metal salt concentration 5 mM, glutathione 0 mM) 5.95 ± 1.4%; (metal salt concentration 5 mM, glutathione 0.2 mM) 7.9 ± 2.7%; (metal salt concentration 5 mM, glutathione 2 mM) 12.4 ± 2.1%.
